The entries come from a sample that favours hits as a whole.
Dicer processing: inhibitors of Dicer pre-microRNA processing, primary screen, biochemical, cat-ELCCA, chemiluminescence | Endoribonuclease Dicer (Homo sapiens), Q9UPY3 | cat-ELCCA pre-miR-21 Dicer processing; hits give high values | z-score at 25 µM | 47,000 tested, 6% active; in the data active = z-score above about 3, passing the limit was not always enough;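 note: higher signal means more uncleaved substrate so more Dicer inhibition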
Target sequence (Q9UPY3 whole entry, looked up): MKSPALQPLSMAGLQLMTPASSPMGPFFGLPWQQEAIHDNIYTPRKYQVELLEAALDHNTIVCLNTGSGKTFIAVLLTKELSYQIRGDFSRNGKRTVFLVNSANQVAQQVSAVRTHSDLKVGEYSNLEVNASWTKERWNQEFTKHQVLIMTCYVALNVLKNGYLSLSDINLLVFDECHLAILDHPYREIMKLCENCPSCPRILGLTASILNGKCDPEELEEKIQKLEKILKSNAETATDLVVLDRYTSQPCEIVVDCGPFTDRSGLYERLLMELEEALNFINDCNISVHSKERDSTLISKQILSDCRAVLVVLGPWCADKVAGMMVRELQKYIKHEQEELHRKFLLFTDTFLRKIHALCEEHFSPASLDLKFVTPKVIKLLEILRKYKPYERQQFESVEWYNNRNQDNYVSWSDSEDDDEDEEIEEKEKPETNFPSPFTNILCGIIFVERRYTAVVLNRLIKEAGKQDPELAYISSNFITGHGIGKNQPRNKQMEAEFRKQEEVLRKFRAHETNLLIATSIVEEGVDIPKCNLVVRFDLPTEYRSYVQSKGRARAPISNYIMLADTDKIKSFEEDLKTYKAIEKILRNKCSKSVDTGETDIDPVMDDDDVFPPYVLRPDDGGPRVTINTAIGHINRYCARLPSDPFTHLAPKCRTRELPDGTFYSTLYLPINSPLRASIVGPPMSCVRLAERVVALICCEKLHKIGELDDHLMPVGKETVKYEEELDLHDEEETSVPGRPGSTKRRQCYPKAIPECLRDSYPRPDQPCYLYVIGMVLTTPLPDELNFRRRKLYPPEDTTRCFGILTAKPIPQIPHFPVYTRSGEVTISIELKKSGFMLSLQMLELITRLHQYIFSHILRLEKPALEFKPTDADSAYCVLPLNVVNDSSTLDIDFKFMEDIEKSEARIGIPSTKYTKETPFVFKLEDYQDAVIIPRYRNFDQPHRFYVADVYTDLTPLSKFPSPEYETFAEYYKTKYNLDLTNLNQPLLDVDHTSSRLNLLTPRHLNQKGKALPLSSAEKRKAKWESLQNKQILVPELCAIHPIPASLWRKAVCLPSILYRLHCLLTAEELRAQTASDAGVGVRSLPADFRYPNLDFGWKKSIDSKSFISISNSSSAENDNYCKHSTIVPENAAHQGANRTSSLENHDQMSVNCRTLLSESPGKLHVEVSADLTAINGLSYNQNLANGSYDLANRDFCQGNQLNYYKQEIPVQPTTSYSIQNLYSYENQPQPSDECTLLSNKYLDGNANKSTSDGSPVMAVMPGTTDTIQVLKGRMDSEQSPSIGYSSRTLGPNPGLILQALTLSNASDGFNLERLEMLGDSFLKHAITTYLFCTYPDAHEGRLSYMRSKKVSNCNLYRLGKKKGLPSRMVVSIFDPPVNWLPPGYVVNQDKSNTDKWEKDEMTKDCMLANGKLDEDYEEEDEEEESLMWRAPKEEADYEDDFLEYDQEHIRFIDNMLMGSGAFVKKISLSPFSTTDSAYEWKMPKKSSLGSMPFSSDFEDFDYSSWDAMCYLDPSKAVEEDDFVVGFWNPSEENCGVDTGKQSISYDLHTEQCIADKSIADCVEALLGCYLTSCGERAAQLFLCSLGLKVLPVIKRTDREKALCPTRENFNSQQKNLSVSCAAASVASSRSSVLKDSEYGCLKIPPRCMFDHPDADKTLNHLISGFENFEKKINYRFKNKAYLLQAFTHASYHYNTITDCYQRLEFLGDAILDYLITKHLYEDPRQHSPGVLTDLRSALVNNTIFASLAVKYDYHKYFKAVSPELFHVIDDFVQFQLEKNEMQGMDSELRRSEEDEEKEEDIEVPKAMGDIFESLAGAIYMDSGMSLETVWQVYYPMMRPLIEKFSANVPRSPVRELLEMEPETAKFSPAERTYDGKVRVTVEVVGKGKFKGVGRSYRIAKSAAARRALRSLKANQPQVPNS
Large screens that a line does not name were inactive.

COc1ccc(/C=C/c2nc(-c3ccccn3)no2)cc1OC	none
O=c1c2cn[nH]c2[nH]c(=S)n1-c1cccc(C(F)(F)F)c1	none
O=C(O)c1nn(-c2ccc(Cl)cc2Cl)c(=O)cc1O	none
COC(=O)c1c(C)nn(C)c1-c1snnc1C	none
O=C1CSC(c2cccnc2)N1c1c(F)cc(F)cc1F (stereo not given)	none
Cn1c(=O)oc2cc(S(=O)(=O)NCC(=O)O)ccc21	none
O=c1[nH]nc(Sc2ccc(C(F)(F)F)cn2)n1C1CCCCC1	none
N#C/C(=C\NC1CCN(Cc2ccccc2)CC1)S(=O)(=O)c1ccc(Cl)cc1	none
Cc1cc(NC(=O)c2c(O)c3cccc4c3n(c2=O)CCC4)n(-c2ccccc2)n1	none
COC(OC)c1ccnc(SCc2ccc(Cl)cc2Cl)n1	none
Cc1ccc2oc(C(=O)O)cc(=O)c2c1	none
O=C(NCc1ccc2c(c1)OCO2)N1CCOCC1	none
CCN(CC)c1ccc(C2Nc3ccccc3-c3cc(C)nn32)cc1 (stereo not given)	Dicer processing 3.33
CC1(C)CC(=O)c2sc(NC(=O)CSc3nc(-c4ccccc4)c(C#N)c(=O)[nH]3)nc2C1	Dicer processing 4.1
Cc1cc(C)c(N=C2SCC(=O)N2Cc2ccco2)c(C)c1	Dicer processing 4.8
O=C(O)CSc1nnc2nnc3ccccc3n12	none
O=C(Oc1ccc(Cl)cc1)c1ccc2nsnc2c1	none
Cc1ccc(S(=O)(=O)Oc2ccc(/C=C3\NC(=O)NC3=O)cc2)cc1	none
CS(=O)(=O)c1sc(Cl)c(-c2ccc(Cl)cc2)c1C#N	none
Cn1c(SCC(=O)Nc2c(C#N)cnn2-c2ccccc2)nnc1-c1ccncc1	none
O=C(c1ccc(Cl)cc1)n1c(=O)oc2ccccc21	none
FC(F)(F)Oc1ccc(NC(=S)N2CCc3c([nH]c4ccccc34)C2C(F)(F)F)cc1 (stereo not given)	none
CCN1C(=O)C2(/C(=C(/O)c3ccc(F)cc3)C(=O)C(=O)N2CCN2CCOCC2)c2ccccc21 (stereo not given)	Dicer processing 5.7
COc1cc(NC(=S)N(C)C)cc(OC)c1	none
Cc1ccc(/C(O)=C2/C(=O)C(=O)N(c3cccnc3)C2c2cccc(F)c2)cc1 (stereo not given)	none
Cn1nc(-c2ccc(Cl)cc2)cc1NC(=O)Nc1ccc(OCc2ccccc2)cc1	none
CC(N)=O	Dicer processing 4.1
COCCOC(=O)c1c(C)oc2ccc(OCC(=O)OC)cc12	none
CSc1nnc(-c2ccc(S(=O)(=O)Oc3cc(Cl)cc(Cl)c3)s2)n1C	none
Cc1nnc(SCC2=NN(c3nc4ccccc4[nH]3)C(=O)C2)s1	Dicer processing 3.18
Cc1n(CC(=O)c2ccc(F)cc2)c2ccccc2[n+]1C	Dicer processing 4.8
Cc1cc(C)nc(NS(=O)(=O)c2ccc(Nc3nc(-c4c(C)nc5ncccn45)cs3)cc2)n1	none
CCCCC#Cc1ccc(C(=O)NNC(=S)NC)o1	none
COc1ccc(-c2csc(Nc3ccc(N(C)C)cc3)n2)cc1	none
Cc1ccc(CN2C(=O)C(=O)c3cc(Cl)ccc32)cc1	none
Cc1coc(C)c1C(=O)CC1(O)C(=O)N(CCc2ccccc2)c2ccc(Br)cc21 (stereo not given)	none
COc1ccc(C2/C(=C(/O)c3ccc(C)cc3)C(=O)C(=O)N2CC(C)C)cc1OC (stereo not given)	none
CCCN1C(=O)C2(/C(=C(/O)c3ccc(OC)cc3)C(=O)C(=O)N2CCCN(C)C)c2ccccc21 (stereo not given)	none
Cc1cc(NC(=O)Nc2ccc(Oc3ncnc4cc(Cl)ccc34)nc2)c(C(F)(F)F)o1	none
CCOC(=O)c1cccc(CSC(=N)N)c1	none
Cc1cc(C2(c3ccc(N)c(C)c3)CCCCC2)ccc1N	Dicer processing 3.1
CCC12CN3CC(CC)(CN(C1)C3c1ccccc1F)C2=O (stereo not given)	none
C/C(Nc1ccc([N+](=O)[O-])cc1)=C1/CCOC1=O	none
O=C(CC1(O)C(=O)N(CCc2ccccc2)c2ccc(Cl)cc21)c1cccs1 (stereo not given)	Dicer processing 4.2
c1ccc(Nc2nc(-c3ccccc3)nc3ccccc23)cc1	none
COc1ccc(-n2cc(C#N)c(=O)n(Cc3ccccc3)c2=O)cc1	none
COc1cc(-c2ncnn2-c2sc3c(c2C#N)CCCCC3)ccc1O	none
O=C(c1ccccc1)c1sc(Nc2ccccc2)nc1-c1ccccc1	none
Cc1ccc(/C(O)=C2/C(=O)C(=O)N(c3cccnc3)C2c2ccc(O)cc2)cc1 (stereo not given)	none
COc1ccccc1CN1CCN(Cc2ccc3c(c2)OCO3)CC1	Dicer processing 4.2
COc1cc(CN2CCN(Cc3ccco3)CC2)cc(OC)c1	none
Cc1c2n(c3ccccc13)C/C(=C\c1ccc(C(F)(F)F)cc1)C2=O	none
CC1=C(C(=O)OCC2CCCO2)C(c2cccc(Oc3ccccc3)c2)C2=C(CCCC2=O)N1 (stereo not given)	none
CSc1nnc(COc2ccc(C)c3c2CCC3)n1-c1ccccc1	none
OC(CC#CCN1CCCCC1)(c1ccccc1)C1CCCC1 (stereo not given)	none
CCSC1=C(C#N)C(=O)NC(c2ccc(N(C)C)cc2)S1 (stereo not given)	none
CSc1ccc(/C=C2\C(=O)N(C)N=C2C)s1	none
CCOC(=O)c1sc(NC(=O)C2CCCC2)c(C(=O)OCC)c1C	none
CCOC(=O)c1nnn2c1nc(N/N=C/c1ccncc1)c1ccccc12	none
CCOc1ccc(/C(O)=C2/C(=O)C(=O)N(CCOC)C23C(=O)N(C)c2ccccc23)cc1 (stereo not given)	Dicer processing 4.1
CCOc1nccc(C(F)(F)F)c1C(=O)N(CC)c1c(C)cccc1C	none
COc1ccc(OC)c(-c2ccn[nH]2)c1OCc1ccccc1	none
CCOc1cc(C2Nc3ccccc3-c3nnc(SC)nc3O2)ccc1O (stereo not given)	Dicer processing 5.03
CCOCCOC(=O)C1=C(C)NC2=C(C(=O)CCC2)C1c1cc(OC)c(OC)cc1Br (stereo not given)	none
Cc1n[nH]c(C)c1CCCCCOc1ccccc1Br	none
CCOC(=O)c1c(Cl)c(C(C)(C)C)nc(N2CCOCC2)c1C#N	none
CCOc1ccc(S(=O)(=O)n2nnc3ccccc32)c2ccccc12	none
C1=Cn2nc(/C=C/c3c[nH]c4ccccc34)nc2-c2ccccc2O1	Dicer processing 4.2
Cc1cc(=O)n2[nH]c(-c3ccc(Cl)cc3)nc2n1	none
O=C1NC(c2ccc(Cl)cc2)Nc2sc3c(c21)CCCC3 (stereo not given)	none
COc1ccc(C2CC(=O)C3=C(C2)Nc2ccccc2NC3c2ccccc2Cl)cc1OC (stereo not given)	none
Cn1cnnc1SCc1ccc([N+](=O)[O-])cc1	none
Cc1c(C)c(C)c(CSC2=NCCS2)c(C)c1C	none
O=C(CC1(O)C(=O)N(CCc2ccccc2)c2ccc(Br)cc21)c1cccs1 (stereo not given)	none
CCCCCSc1nncc(=O)[nH]1	Dicer processing 4.2
CCOC(=O)NC(NCCc1ccc(OC)cc1)(C(F)(F)F)C(F)(F)F	none
CCCCc1c(O)nc(SC)[nH]c1=O	none
COC(=O)c1ccc(C2NC(=O)CS2)cc1 (stereo not given)	none
O=C(CS(=O)(=O)c1ccc(Br)cc1)c1ccccc1	Dicer processing 3.8

Screening data as filed in PubChem.
